This is a sample that favours compounds with a hit; in the whole collection about 9.9% have one here.
KB-3-1 tox: qHTS assay for MDR1-selective chemotherapeutics: Primary screen using the parental adenocarcinoma cell KB-3-1; KB-3-1 viability, CellTiter-Glo ATP luminescence, 72 h; Potency, µM (doses to about 46.1 µM), actives largely listed as cytotoxic; 400,000 tested, 1.4% active; AID 1347075, 2019; also: potency is read from the fitted curve at half-maximal effect; % is scaled to controls: 0 for no effect and ±100 for the full control effect; nearly all actives have a fitted effect of over 60% in size
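72 h, 37 °C compound treatment of KB-3-1 parental cells; CellTiter-Glo added, 10 min, luminescence read. Data corrected against DMSO-only plates and normalized before curve fitting.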
SW480 rereplic: A quantitative high throughput screen for small molecules that induce DNA re-replication in SW480 colon adenocarcinoma cells; AID 624297, 2012; Potency, µM (top dose mostly 46.1 µM), for inactives: at the top dose re-replication activation, usual class: activators; SW480 DNA re-replication, Hoechst DNA content imaging, 48 h; 340,000 tested, 1.8% active; also: potency is read from the fitted curve at half-maximal effect; % of control where 0% means no effect; nearly all actives have a fitted effect of over 55% in size
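Compounds, transferred as 23 nL by pin tool, were incubated with cells for 48 hr; DNA content per nucleus was then quantified by Hoechst staining and fluorescence plate imaging.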
KB-V1 cytotox: qHTS assay for MDR1-selective chemotherapeutics: Primary screen using the drug-selected MDR subline cells KB-V1; KB-V1 MDR cells viability, CellTiter-Glo, 72 h; 400,000 tested, 3.4% active; AID 1347076, 2019; Potency, µM (titrated, usually from 46.1 µM), usual class: cytotoxic; also: potency is read from the fitted curve at half-maximal effect; % is scaled to controls: 0 for no effect and ±100 for the full control effect; nearly all actives have a fitted effect of over 60% in size
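Drug-selected KB-V1 cells, grown in DMEM lacking phenol red with 10% FBS, receive compound titrations; after three days at 37 degrees C, surviving cell ATP is quantified by CellTiter-Glo luminescence and responses normalized and curve-fitted.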
MCF10A rerep: A quantitative high throughput screen for small molecules that induce DNA re-replication in MCF 10a normal breast cells; 350,000 tested, 2.9% active; MCF 10A DNA re-replication, Hoechst nuclear intensity, 48 h; Potency, µM (doses to about 46.1 µM), for the others: at the top dose activity, positive = re-replication, usual class: activators; also: potency is read from the fitted curve at half-maximal effect; % of control where 0% means no effect; nearly all actives have a fitted effect of over 50% in size
IL-1B inflam inh: qHTS for Inhibitors of Inflammasome Signaling: IL-1-beta AlphaLISA Primary Screen | THP-1 LPS/ATP IL-1B secretion, AlphaLISA, 16 h; stronger effect = lower value | activity change, % at 57.5 µM | 360,000 tested, 4.7% active | AID 743279, 2014; in the data active = activity change below about -50%; inconclusive = mostly about -30% to -49%; also: % is scaled to controls: 0 for no effect and ±100 for the full control effect
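Secreted IL-1B measured by AlphaLISA bead assay after 16 h compound exposure of THP-1 cells; compounds (final up to 57.5 uM) added 1 h before LPS (250 ng/mL) and ATP (1.25 mM) stimulation; lower signal means less secretion.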
* hit, by the source's call; i = inactive; ? = inconclusive; . = not tested or not shown. Unless noted, calls follow the shape of the dose curve; as a rule, active = well fitted curve in the direction sought with a large enough effect; inconclusive = small, poorly fitted or top-dose-only effect, or another doubt; inactive = no such curve, though single readings can be large; an effect the other way counts as inactive or inconclusive.

SMILES | KB-3-1 tox | SW480 rereplic | KB-V1 cytotox | MCF10A rerep | IL-1B inflam inh
CN(CCc1ccccc1)C(=O)c1ccc(NC(=O)Cc2cccc([N+](=O)[O-])c2)cc1 | ? | -10% | i | 10% | -51*
O=C(Oc1ccccc1C(=O)Nc1ccccc1)c1ccccc1Br | 12µM* | 15µM* | 16µM* | 5.2µM* | ?
Clc1cccc(CNCCNCc2cccc(Cl)c2)c1 | i | -2% | i | 16% | -53*
Cc1nc(NC(=O)COC(=O)c2cccs2)c(Cl)cc1Cl | i | -4% | i | 4% | 5
CCc1ccc(-c2nc(CN3CCCC(C(=O)NCc4ccccc4Cl)C3)c(C)o2)cc1 (stereo not given) | ? | . | i | . | .
CCCCNc1c(-c2ccc(OC)c(SC(C)CC)c2)nc2cc(C)ccn12 (stereo not given) | ? | ? | i | 21µM* | -85*
CCOc1cc(CNC(=O)CSc2n[nH]c(-c3ccccc3)n2)cc(OCC)c1OCC | i | . | i | . | .
COc1ccccc1Cn1c(=S)[nH]c2ccc(Br)cc2c1=O | i | 4% | i | 2% | 40
O=C(Nc1ccc2c(c1)OCCO2)c1ccccc1 | i | -3% | i | 0% | -25
Cc1cc(O)c(N=Cc2cc3c(cc2[N+](=O)[O-])OCO3)cc1C | i | ? | i | 16µM* | 24
Cc1cc(C)nc(N2CCC(C(=O)NCC3CCCCC3)CC2)n1 | i | -6% | i | -3% | 18
CC1CCCCC1N1CN=C(Nc2nc3ccccc3s2)NC1 (stereo not given) | i | 0% | 18µM* | 6% | 29
COc1ccc(C(C(=O)NC(C)(C)C)N(CCO)C(=O)CCC(=O)Nc2cc(C)on2)cc1 (stereo not given) | i | -2% | i | 1% | 28
CCOC(=O)c1c(NC(=O)C2=C(C)NC(=S)NC2c2ccc(C)cc2)sc(C)c1C (stereo not given) | ? | 2% | 21µM* | ? | -76*
COc1ccc(OCCN2CCC(C(=O)NC(c3ccsc3)c3ccccc3C)CC2)cc1 (stereo not given) | i | . | i | . | -67*
C/C(=N\NC(=O)C(C)Sc1ccccc1)c1ccc([N+](=O)[O-])cc1 (stereo not given) | i | 1% | i | -1% | 41
COC(=O)c1sc2nc(CN3CCN(c4cccc(C(F)(F)F)c4)CC3)[nH]c(=O)c2c1C | i | -7% | i | -4% | 52
N#C/C(=C(/O)c1ccccc1F)c1nc2cc(C(F)(F)F)ccc2s1 | i | -28% | i | ? | -9
C/C(=N/NC(=O)c1ccoc1C)c1ccc(N2CCOCC2)cc1 | i | -11% | i | -3% | -4
Cc1c(C(=O)N2CCN(C/C=C/c3ccccc3)CC2)oc2c(F)cccc12 | i | -4% | 16µM* | 11% | -4
O=S(=O)(NC1c2cccc3cccc(c23)C1N1CCNCC1)c1ccc(Cl)cc1 (stereo not given) | ? | -2% | i | 6% | -60*
COc1ccc(NC(=O)CSc2c3c(nc4cc(Cl)ccc24)CCCC3)cc1OC | i | ? | ? | ? | -103*
Cc1ccc2nc(SCC(=O)NC3CCCc4ccccc43)[nH]c2c1 (stereo not given) | ? | ? | 15µM* | 15µM* | 6
Cc1coc2c1C(=O)C(=O)c1c-2ccc2c1CCCC2(C)C | 6.5µM* | 8% | 7.3µM* | ? | 31

High-throughput results as filed in PubChem BioAssay.
